# According to the supplement of paper PMC6658780:
# Structures can show the parent of a compound that is named as a salt. ± gives the standard deviation of the averaged measurements.
# Tested on: Klebsiella pneumoniae NCTC-13439
# Assay: percent growth inhibition of drug + antibiotic vs DMSO control; higher = more growth inhibition
# Conditions: antibiotic (0.125x MIC): tigecycline; 7 µM
row,Compound,percent growth inhibition [%]
1,O=C(O)c1cn(-c2ccc(F)cc2)c2cc(N3CCNCC3)c(F)cc2c1=O [Sarafloxacin],50 ± 14
2,CN(C)c1ccc(O)c2c1C[C@H]1C[C@H]3[C@H](N(C)C)C(O)=C(C(N)=O)C(=O)[C@@]3(O)C(O)=C1C2=O [Minocycline hydrochloride],-1.9 ± 6.7
3,CN[C@@H]1[C@@H](O[C@H]2O[C@H](CO)[C@@H](N)[C@H](O)[C@H]2O)OC2C[C@@H](N)[C@@H](O[C@H]3[C@H](O)[C@@H](O)[C@H](N)C[C@@H]3N)OC2[C@@H]1O (stereo partly specified) [Apramycin],35.7 ± 13
4,CC[C@H]1OC(=O)[C@H](C)[C@@H](O[C@H]2C[C@@](C)(OC)[C@@H](O)[C@H](C)O2)[C@H](C)[C@@H](O[C@@H]2O[C@H](C)C[C@H](N(C)C)[C@H]2O)[C@](C)(O)C[C@@H](C)CN(C)[C@H](C)[C@@H](O)[C@]1(C)O [Azithromycin],64.2 ± 2.8
5,O=C1OCCN1/N=C/c1ccc([N+](=O)[O-])o1 [Furazolidone],26.3 ± 2.4
6,NC[C@@H]1O[C@H](O[C@H]2[C@@H](O)[C@H](O[C@@H]3[C@@H](O)[C@H](N)C[C@H](N)[C@H]3O[C@H]3O[C@H](CO)[C@@H](O)[C@H](O)[C@H]3N)O[C@@H]2CO)[C@H](N)[C@@H](O)[C@@H]1O [Paromomycin sulfate],6.3 ± 3
7,CO[C@H]1/C=C/O[C@@]2(C)Oc3c(C)c(O)c4c(O)c(c(/C=N/N5CCN(C6CCCC6)CC5)c(O)c4c3C2=O)NC(=O)/C(C)=C\C=C\[C@H](C)[C@H](O)[C@@H](C)[C@@H](O)[C@@H](C)[C@H](OC(C)=O)[C@@H]1C [Rifapentine],14.7 ± 5.3
8,CO[C@H]1/C=C/O[C@@]2(C)Oc3c(C)c(O)c4c(O)c(c5c(nc6cc(C)ccn65)c4c3C2=O)NC(=O)/C(C)=C\C=C\[C@H](C)[C@H](O)[C@@H](C)[C@@H](O)[C@@H](C)[C@H](OC(C)=O)[C@@H]1C [Rifaximin],7.05 ± 5.2
9,OCCOCCN1CCN(C2=Nc3ccccc3Sc3ccccc32)CC1 [Quetiapine hemifumarate],-9.2 ± 16

# Same assay, conditions: antibiotic (0.125x MIC): tigecycline; 20 µM
row,Compound,percent growth inhibition [%]
1,O=C(O)c1cn(-c2ccc(F)cc2)c2cc(N3CCNCC3)c(F)cc2c1=O [Sarafloxacin],99.57 ± 0.39
2,CN(C)c1ccc(O)c2c1C[C@H]1C[C@H]3[C@H](N(C)C)C(O)=C(C(N)=O)C(=O)[C@@]3(O)C(O)=C1C2=O [Minocycline hydrochloride],49.8 ± 7.5
3,CN[C@@H]1[C@@H](O[C@H]2O[C@H](CO)[C@@H](N)[C@H](O)[C@H]2O)OC2C[C@@H](N)[C@@H](O[C@H]3[C@H](O)[C@@H](O)[C@H](N)C[C@@H]3N)OC2[C@@H]1O (stereo partly specified) [Apramycin],100 ± 0.19
4,CO[C@H]1/C=C/O[C@@]2(C)Oc3c(C)c(O)c4c(O)c(c(/C=N/N5CCN(C6CCCC6)CC5)c(O)c4c3C2=O)NC(=O)/C(C)=C\C=C\[C@H](C)[C@H](O)[C@@H](C)[C@@H](O)[C@@H](C)[C@H](OC(C)=O)[C@@H]1C [Rifapentine],42.9 ± 12
5,CO[C@H]1/C=C/O[C@@]2(C)Oc3c(C)c(O)c4c(O)c(c5c(nc6cc(C)ccn65)c4c3C2=O)NC(=O)/C(C)=C\C=C\[C@H](C)[C@H](O)[C@@H](C)[C@@H](O)[C@@H](C)[C@H](OC(C)=O)[C@@H]1C [Rifaximin],50.7 ± 4
6,OCCOCCN1CCN(C2=Nc3ccccc3Sc3ccccc32)CC1 [Quetiapine hemifumarate],-7.45 ± 10
7,CO[C@H]1/C=C/O[C@@]2(C)Oc3c(C)c(O)c4c(c3C2=O)C2=NC3(CCN(CC(C)C)CC3)NC2=C(NC(=O)/C(C)=C\C=C\[C@H](C)[C@H](O)[C@@H](C)[C@@H](O)[C@@H](C)[C@H](OC(C)=O)[C@@H]1C)C4=O [Rifabutin],30.9 ± 7.2
